Here are results for 43 molecules from article PMC4336329 (PLoS ONE, 2015).

Hit rate of the full screen: of about 310,000 compounds, about 14,000 (4.5%) showed an effect of 50% or more. The effect is printed as a negative number. Only a selection was taken, and strong results are over-represented in it overall.
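Note: peak tail current of the secondary pulse compared with the same well before compound.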

human ether-à-go-go-related gene (hERG) potassium channel, sequence (Q12809 whole entry, looked up): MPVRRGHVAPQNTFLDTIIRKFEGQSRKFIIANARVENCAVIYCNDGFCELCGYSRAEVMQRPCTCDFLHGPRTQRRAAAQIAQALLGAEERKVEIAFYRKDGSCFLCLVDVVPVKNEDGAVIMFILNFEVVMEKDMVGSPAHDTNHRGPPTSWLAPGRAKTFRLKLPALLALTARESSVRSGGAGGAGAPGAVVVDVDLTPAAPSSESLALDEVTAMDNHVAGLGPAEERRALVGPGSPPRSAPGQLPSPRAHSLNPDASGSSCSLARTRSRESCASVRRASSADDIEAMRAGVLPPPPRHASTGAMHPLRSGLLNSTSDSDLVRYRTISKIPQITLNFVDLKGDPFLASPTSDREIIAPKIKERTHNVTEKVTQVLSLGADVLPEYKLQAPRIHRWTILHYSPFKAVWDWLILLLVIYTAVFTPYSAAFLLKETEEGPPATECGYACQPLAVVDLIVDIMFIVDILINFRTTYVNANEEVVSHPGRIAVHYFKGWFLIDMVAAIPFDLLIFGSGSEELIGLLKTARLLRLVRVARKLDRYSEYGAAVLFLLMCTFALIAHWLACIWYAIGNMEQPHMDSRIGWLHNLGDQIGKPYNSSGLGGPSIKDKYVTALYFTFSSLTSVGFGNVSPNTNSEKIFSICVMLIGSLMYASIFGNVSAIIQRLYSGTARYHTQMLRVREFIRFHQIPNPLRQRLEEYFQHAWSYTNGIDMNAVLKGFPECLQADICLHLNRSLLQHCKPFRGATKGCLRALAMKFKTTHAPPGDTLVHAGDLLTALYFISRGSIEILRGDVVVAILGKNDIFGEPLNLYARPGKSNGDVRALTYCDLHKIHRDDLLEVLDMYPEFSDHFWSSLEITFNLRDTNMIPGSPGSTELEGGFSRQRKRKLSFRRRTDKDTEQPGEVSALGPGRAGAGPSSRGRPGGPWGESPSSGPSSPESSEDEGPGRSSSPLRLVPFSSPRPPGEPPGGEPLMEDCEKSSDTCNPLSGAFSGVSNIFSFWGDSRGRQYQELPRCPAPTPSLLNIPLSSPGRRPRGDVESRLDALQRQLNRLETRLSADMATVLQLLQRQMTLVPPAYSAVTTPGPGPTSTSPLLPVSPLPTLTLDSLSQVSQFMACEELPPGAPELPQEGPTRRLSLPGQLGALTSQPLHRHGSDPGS

The assay concerns the target human ether-à-go-go-related gene (hERG) potassium channel (human, UniProt Q12809). Description: primary screen, population patch clamp on CHO cells stably expressing hERG; higher = less effect of the substance.
`C/C(=N\NC(=O)c1ccccc1O)c1cccc(NC(=O)c2ccccc2)c1`: the “hERG current change (%, negative = inhibition) at 10uM” value was -0.335%.

On to `CC(C)C[NH+]=c1cc(-c2ccccc2)oc2ccc(Cl)cc12.F[B-](F)(F)F`, for which the “hERG current change (%, negative = inhibition) at 10uM” value was -87.4%.

Consider `NC(=O)[C@@H]1[C@@H]2C(=O)N(c3ccc(F)cc3)C(=O)[C@@H]2[C@H]2C=Cc3ccccc3N21`, for which the “hERG current change (%, negative = inhibition) at 10uM” value is 14.2%.

As to `CN1CC(C(=O)c2ccc(Cl)cc2)C(c2ccc(Cl)cc2Cl)C1` (stereo not shown), the “hERG current change (%, negative = inhibition) at 10uM” value is -49.2%.

As for `O=C(Nc1nnc(-c2ccc(Br)cc2)o1)c1cccc(N2C(=O)CCC2=O)c1`, the “hERG current change (%, negative = inhibition) at 10uM” value is on record as 13.4%.

As to `COc1cccc(C2C3=C(Nc4[nH]n(-c5ccccc5)c(=O)c42)c2ccccc2C3=O)c1` (stereo not shown), the “hERG current change (%, negative = inhibition) at 10uM” value is 9.64%.

Regarding `CC(=O)N(C)c1ccc(NC(=O)c2cnn(C)c2)cc1`, the “hERG current change (%, negative = inhibition) at 10uM” value worked out at 3.39%.

For the molecule `Cc1cc(CN2CCCC(CNC(=O)c3ccc(F)cc3)C2)cc(C)c1O` (stereo not shown), the “hERG current change (%, negative = inhibition) at 10uM” value is -24.1%.

With `Cc1ccc(N2CC(C(=O)OCc3ccc([N+](=O)[O-])cc3)CC2=O)cc1` (stereo not shown), the “hERG current change (%, negative = inhibition) at 10uM” value is recorded as -58.5%.

For `Cc1ccc(C(=O)Nc2ccc(N3CCOCC3)cc2)cc1S(=O)(=O)N1CCCCC1`, the “hERG current change (%, negative = inhibition) at 10uM” value is recorded as -10.1%.

Consider `O=C(CN1CCC(n2nnc3cc(F)ccc32)CC1)NNC(=O)c1ccccc1`, for which the “hERG current change (%, negative = inhibition) at 10uM” value is recorded as -11.9%.

For `CSc1cccc(NC(=S)N2CCC(c3ccccc3)C2)c1` (stereo not shown), the “hERG current change (%, negative = inhibition) at 10uM” value came out at 7.54%.

For `O=C(O)C(=O)O.O=C(c1ccc(F)cc1)N1CCN(C2CCCCC2)CC1`, the “hERG current change (%, negative = inhibition) at 10uM” value is reported as -62.1%.

Turning to `CC1CCC(NC(=O)CCCn2sc3ccccc3c2=O)CC1` (stereo not shown), the “hERG current change (%, negative = inhibition) at 10uM” value came out at 15.4%.

Turning to `CC1(C)CC(=O)C(C=NCCN2CCN(C3CC(=O)N(c4ccc(Br)cc4)C3=O)CC2)=C(O)C1` (stereo not shown), the “hERG current change (%, negative = inhibition) at 10uM” value is on record as -19.3%.

Take `C=CCn1c(SCc2ccc(C#N)cc2)nnc1-c1ccc(C)cc1`: the “hERG current change (%, negative = inhibition) at 10uM” value is -71.3%.

In the case of `COC(=O)C1=C(c2cccc(C#N)c2)C[C@@H]2CC[C@H]1N2C(=O)N1CCC(C)CC1`, the “hERG current change (%, negative = inhibition) at 10uM” value stood at -17.1%.

Turning to `O=C1NC(=S)N/C1=C/c1cc([N+](=O)[O-])ccc1N1CCOCC1`, the “hERG current change (%, negative = inhibition) at 10uM” value is recorded as -62.9%.

Consider `COc1cc(CNCc2ccccn2)ccc1OCC(=O)NC(C)(C)C.Cl`, for which the “hERG current change (%, negative = inhibition) at 10uM” value is on record as 0.777%.

Regarding `CN1CCN(C(c2cccc(Cl)c2)c2ccccc2Cl)CC1.O=C(O)/C=C\C(=O)O` (stereo not shown), the “hERG current change (%, negative = inhibition) at 10uM” value is reported as -73.1%.

In the case of `O=C(CSc1ccc(-c2cccs2)nn1)NCc1ccccc1Cl`, the “hERG current change (%, negative = inhibition) at 10uM” value is given as -28.7%.

For `CCOc1ccc(Nc2nc(N)nc(CN3CCN(c4ccccc4F)CC3)n2)cc1`, the “hERG current change (%, negative = inhibition) at 10uM” value is listed as -80.8%.

For `COc1cc2c3nnc(-c4ccc(F)cc4)c-3cn(Cc3ccccc3)c2cc1OC`, the “hERG current change (%, negative = inhibition) at 10uM” value stood at -37.1%.

In the case of `O=C(COC(=O)c1ccccc1C(=O)c1ccccc1)NCCc1ccc(Cl)cc1Cl`, the “hERG current change (%, negative = inhibition) at 10uM” value is -31.9%.

Regarding `CCN(CC)c1ccc(C(=S)NCc2ccccc2)cc1`, the “hERG current change (%, negative = inhibition) at 10uM” value is on record as 13%.

Regarding `Cc1ccc(NC(=O)C2CCCN2C(=O)NC2CCCCC2)cc1` (stereo not shown), the “hERG current change (%, negative = inhibition) at 10uM” value is reported as 8.72%.

In the case of `Cc1noc(C)c1COC(=O)C1CC(O)CN1S(=O)(=O)c1ccc(Cl)cc1` (stereo not shown), the “hERG current change (%, negative = inhibition) at 10uM” value is listed as -8.48%.

Regarding `O=[N+]([O-])c1ccc(S(=O)(=O)NCC(c2cccnc2)N2CCc3ccccc3C2)cc1` (stereo not shown), the “hERG current change (%, negative = inhibition) at 10uM” value is given as -35.6%.

In the case of `Cc1ccccc1C(=O)N1CCN(c2ccc(NC(=O)c3ccco3)cc2)CC1`, the “hERG current change (%, negative = inhibition) at 10uM” value is 5.43%.

In the case of `Nc1nc2ncc(C(=O)c3cc(F)ccc3O)cc2s1`, the “hERG current change (%, negative = inhibition) at 10uM” value is reported as -0.22%.

On to `N/C(=N\OC(=O)c1ccccc1)c1ccn[nH]1`, for which the “hERG current change (%, negative = inhibition) at 10uM” value is listed as -1.07%.

On to `CC1CCN(C(=S)NCCc2ccccc2)CC1`, for which the “hERG current change (%, negative = inhibition) at 10uM” value amounted to -15.2%.

As to `Cc1ccc(S(=O)(=O)N2CCN(c3ncnc4c3cnn4-c3ccccc3)CC2)cc1`, the “hERG current change (%, negative = inhibition) at 10uM” value was 14.3%.

For the molecule `O=S(=O)(c1cccs1)N1CCN(c2ccnc3cc(Cl)ccc23)CC1`, the “hERG current change (%, negative = inhibition) at 10uM” value is given as -68.4%.

On to `CCOC(=O)C1(Cc2ccccc2)CCCN(Cc2ccccn2)C1` (stereo not shown), for which the “hERG current change (%, negative = inhibition) at 10uM” value was -20.7%.

As for `O=C(NCc1nnc(SCC(=O)N2CCN(c3ccccc3)CC2)o1)c1ccc(F)cc1`, the “hERG current change (%, negative = inhibition) at 10uM” value was -5.96%.

On to `Cc1ccc2nc(N/C(=N/S(=O)(=O)c3cccs3)c3ccccc3Cl)sc2c1`, for which the “hERG current change (%, negative = inhibition) at 10uM” value is given as -7.11%.

As for `COc1ccc(C(=O)OCCN2CCN(C3=NS(=O)(=O)c4ccccc43)CC2)cc1OC`, the “hERG current change (%, negative = inhibition) at 10uM” value is reported as -32.9%.

For `CCNS(=O)(=O)c1ccc(CCC(=O)N2CCN(c3ccc(OC)cc3)CC2)cc1`, the “hERG current change (%, negative = inhibition) at 10uM” value is on record as -8.99%.

For the molecule `COc1cc(/C=N/N2CCCCC2)cc([N+](=O)[O-])c1O`, the “hERG current change (%, negative = inhibition) at 10uM” value is given as 20.8%.

With `CCOC(=O)N1CCC(N2C(=O)c3ccccc3C2Nc2ccccc2)CC1` (stereo not shown), the “hERG current change (%, negative = inhibition) at 10uM” value came out at -9.74%.

For `CCn1cc(C(=O)N2CCc3ccccc3C2)c(=O)c2cc(S(=O)(=O)N3CCCCC3)ccc21`, the “hERG current change (%, negative = inhibition) at 10uM” value is listed as -40.7%.

For the molecule `Cc1nc(C)c(C(=O)NNS(=O)(=O)c2ccccc2)s1`, the “hERG current change (%, negative = inhibition) at 10uM” value amounted to 8.26%.
